Holding throughout (assay): DAPPL (digital affinity profiling via proximity ligation, sequencing); 10 mM Tris-HCl pH 7.5, 50 mM NaCl, 1 mM DTT, 4% glycerol, room temperature, 30 min; GST-TFs on glutathione beads, 16-mer random dsDNA library, 0.1% formaldehyde crosslink after washing; high values mean tight binding
The target of one assay is T1, FEV (Homo sapiens, UniProt Q99581 1-238).
T1 sequence: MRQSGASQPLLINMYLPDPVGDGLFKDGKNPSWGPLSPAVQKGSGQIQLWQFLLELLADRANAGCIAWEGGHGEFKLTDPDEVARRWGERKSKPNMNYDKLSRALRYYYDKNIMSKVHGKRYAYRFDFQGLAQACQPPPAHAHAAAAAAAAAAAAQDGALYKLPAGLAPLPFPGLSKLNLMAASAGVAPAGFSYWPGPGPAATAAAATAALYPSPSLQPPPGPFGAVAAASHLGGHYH
As to conditions: protein: recombinant; tags: N-terminal GST; dsDNA, one strand shown. An outline of the steps:
(§1)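 Human transcription factors carrying a GST fusion were produced in yeast, bound to glutathione beads, tagged with DNA barcodes and pooled together with a tag-only sample. Each pool was held with 200 nmole of a random double-stranded 16-mer DNA library in Tris/NaCl/DTT/glycerol buffer for 30 min at room temperature, then washed, crosslinked in 0.1% formaldehyde, proximity-ligated with BsaI/T4 ligase (1 h, 37 °C), PCR-amplified and sequenced on an Illumina NextSeq500. Binding signal is the read frequency of each hexamer for a given factor divided by its frequency in the tag-only sample.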

The target of the next assay is ETV5 (Homo sapiens, UniProt P41161 1-510). The note with it: protein: recombinant; tags: N-terminal GST; dsDNA, one strand shown. An outline of the steps:
as §1

In the next assay the target is HSF1 (Homo sapiens, UniProt Q00613 1-529). As to conditions: protein: recombinant; tags: N-terminal GST; chain copies: 3; dsDNA, one strand shown. Summed up: as §1
In another assay the target is T2, SPIC (Homo sapiens, UniProt Q8N5J4 1-248).
T2 sequence: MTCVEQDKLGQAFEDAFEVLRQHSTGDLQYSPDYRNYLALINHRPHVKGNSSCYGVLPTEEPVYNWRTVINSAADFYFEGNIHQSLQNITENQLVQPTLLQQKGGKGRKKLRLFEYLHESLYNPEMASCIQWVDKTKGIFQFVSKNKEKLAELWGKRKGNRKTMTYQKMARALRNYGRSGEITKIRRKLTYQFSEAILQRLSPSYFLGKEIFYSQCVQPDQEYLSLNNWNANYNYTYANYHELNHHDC
The note with it: protein: recombinant; tags: N-terminal GST; dsDNA, one strand shown. Summed up: as §1

In another assay the target is ELF4 (Homo sapiens, UniProt Q99607 1-663). As to conditions: protein: recombinant; tags: N-terminal GST; dsDNA, one strand shown. Summed up: as §1
The next assay concerns the target T3, ELK4 (Homo sapiens, UniProt P28324-2 1-405).
T3 sequence: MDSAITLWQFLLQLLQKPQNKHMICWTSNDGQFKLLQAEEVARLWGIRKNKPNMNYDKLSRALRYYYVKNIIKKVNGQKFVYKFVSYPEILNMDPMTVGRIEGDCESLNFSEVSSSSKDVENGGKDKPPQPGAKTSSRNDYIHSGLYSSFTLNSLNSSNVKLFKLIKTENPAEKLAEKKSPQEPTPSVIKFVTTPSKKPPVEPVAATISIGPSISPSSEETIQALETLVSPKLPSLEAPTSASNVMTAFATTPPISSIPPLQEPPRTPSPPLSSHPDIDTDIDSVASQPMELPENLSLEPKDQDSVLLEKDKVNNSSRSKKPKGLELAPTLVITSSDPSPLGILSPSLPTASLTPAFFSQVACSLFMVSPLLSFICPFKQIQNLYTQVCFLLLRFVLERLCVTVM
The note with it: protein: recombinant; tags: N-terminal GST; dsDNA, one strand shown. An outline of the steps: as §1

Another assay has as its target T4, ETV2 (Homo sapiens, UniProt O00321 1-342).
T4 sequence: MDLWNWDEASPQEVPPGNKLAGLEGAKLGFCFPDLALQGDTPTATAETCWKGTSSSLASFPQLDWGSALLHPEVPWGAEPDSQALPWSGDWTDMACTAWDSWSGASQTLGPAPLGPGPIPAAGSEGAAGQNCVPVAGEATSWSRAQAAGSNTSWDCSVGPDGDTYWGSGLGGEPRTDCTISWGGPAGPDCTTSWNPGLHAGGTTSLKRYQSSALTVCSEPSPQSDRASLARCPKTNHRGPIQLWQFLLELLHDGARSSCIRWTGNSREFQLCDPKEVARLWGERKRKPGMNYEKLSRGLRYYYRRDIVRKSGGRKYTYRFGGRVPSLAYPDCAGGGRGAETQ
As to conditions: protein: recombinant; tags: N-terminal GST; dsDNA, one strand shown. An outline of the steps: as §1

The next assay concerns the target T5, ELF3 (Homo sapiens, UniProt P78545 1-371).
T5 sequence: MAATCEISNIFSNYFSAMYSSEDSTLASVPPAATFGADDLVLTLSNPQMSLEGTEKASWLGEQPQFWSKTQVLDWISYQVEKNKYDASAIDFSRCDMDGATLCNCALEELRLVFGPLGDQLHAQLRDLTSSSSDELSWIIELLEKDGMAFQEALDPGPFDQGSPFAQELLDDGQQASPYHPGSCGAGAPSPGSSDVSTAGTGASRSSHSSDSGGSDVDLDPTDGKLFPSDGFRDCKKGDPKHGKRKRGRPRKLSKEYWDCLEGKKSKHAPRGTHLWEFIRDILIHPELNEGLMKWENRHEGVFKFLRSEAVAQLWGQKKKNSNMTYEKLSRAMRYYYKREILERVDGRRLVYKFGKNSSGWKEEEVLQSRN
As to conditions: protein: recombinant; tags: N-terminal GST; dsDNA, one strand shown. An outline of the steps: as §1

Another assay concerns the target CRX (Homo sapiens, UniProt O43186 1-299). The note with it: protein: recombinant; tags: N-terminal GST; dsDNA, one strand shown. Summed up:
as §1

For the next assay, the target named is ETV1 (Homo sapiens, UniProt P50549 1-477). The note with it: protein: recombinant; tags: N-terminal GST; dsDNA, one strand shown. An outline of the steps: as §1
A further assay concerns the target T6, ERF (Homo sapiens, UniProt P50548 1-548).
T6 sequence: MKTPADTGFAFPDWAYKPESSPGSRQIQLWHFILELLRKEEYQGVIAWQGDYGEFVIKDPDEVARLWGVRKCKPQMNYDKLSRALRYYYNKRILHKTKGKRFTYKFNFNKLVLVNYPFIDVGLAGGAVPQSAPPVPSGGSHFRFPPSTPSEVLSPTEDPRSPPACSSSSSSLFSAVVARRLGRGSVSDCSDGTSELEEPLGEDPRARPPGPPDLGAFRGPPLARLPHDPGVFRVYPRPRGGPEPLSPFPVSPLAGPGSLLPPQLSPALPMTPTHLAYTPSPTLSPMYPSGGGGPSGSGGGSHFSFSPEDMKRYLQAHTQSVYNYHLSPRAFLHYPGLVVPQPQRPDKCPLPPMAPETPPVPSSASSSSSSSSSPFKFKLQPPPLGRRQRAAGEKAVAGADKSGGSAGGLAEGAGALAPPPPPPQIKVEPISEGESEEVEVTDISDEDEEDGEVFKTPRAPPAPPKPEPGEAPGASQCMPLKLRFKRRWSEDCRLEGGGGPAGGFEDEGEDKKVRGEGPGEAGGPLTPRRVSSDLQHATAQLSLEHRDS
As to conditions: protein: recombinant; tags: N-terminal GST; dsDNA, one strand shown. An outline of the steps: as §1

For the next assay, the target named is T7, ETV3L (Homo sapiens, UniProt Q6ZN32 1-361).
T7 sequence: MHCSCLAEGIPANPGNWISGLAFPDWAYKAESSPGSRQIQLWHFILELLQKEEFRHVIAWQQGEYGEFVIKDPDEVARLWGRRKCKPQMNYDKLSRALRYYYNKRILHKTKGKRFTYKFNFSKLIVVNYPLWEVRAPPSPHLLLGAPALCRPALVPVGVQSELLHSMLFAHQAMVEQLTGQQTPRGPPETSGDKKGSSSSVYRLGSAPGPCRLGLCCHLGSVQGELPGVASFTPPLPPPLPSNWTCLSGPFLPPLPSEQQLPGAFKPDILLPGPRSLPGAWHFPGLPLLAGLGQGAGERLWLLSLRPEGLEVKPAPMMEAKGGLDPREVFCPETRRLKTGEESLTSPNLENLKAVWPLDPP
As to conditions: protein: recombinant; tags: N-terminal GST; dsDNA, one strand shown. Summed up: as §1

In the next assay the target is T8, ETS2 (Homo sapiens, UniProt P15036 1-469).
T8 sequence: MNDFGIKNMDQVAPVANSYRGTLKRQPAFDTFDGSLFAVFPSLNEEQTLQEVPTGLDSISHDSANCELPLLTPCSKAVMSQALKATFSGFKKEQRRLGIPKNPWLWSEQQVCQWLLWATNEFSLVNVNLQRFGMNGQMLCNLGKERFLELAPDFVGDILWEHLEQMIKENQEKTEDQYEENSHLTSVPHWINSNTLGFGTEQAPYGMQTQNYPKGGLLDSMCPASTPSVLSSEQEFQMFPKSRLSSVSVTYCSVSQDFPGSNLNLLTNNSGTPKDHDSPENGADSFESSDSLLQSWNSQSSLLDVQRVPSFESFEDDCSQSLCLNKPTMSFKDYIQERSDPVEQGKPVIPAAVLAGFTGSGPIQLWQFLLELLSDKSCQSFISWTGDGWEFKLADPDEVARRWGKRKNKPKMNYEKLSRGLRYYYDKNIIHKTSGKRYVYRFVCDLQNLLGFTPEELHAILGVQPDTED
The note with it: protein: recombinant; tags: N-terminal GST; dsDNA, one strand shown. Summed up:
as §1

In another assay the target is T9, SPDEF (Homo sapiens, UniProt O95238 1-335).
T9 sequence: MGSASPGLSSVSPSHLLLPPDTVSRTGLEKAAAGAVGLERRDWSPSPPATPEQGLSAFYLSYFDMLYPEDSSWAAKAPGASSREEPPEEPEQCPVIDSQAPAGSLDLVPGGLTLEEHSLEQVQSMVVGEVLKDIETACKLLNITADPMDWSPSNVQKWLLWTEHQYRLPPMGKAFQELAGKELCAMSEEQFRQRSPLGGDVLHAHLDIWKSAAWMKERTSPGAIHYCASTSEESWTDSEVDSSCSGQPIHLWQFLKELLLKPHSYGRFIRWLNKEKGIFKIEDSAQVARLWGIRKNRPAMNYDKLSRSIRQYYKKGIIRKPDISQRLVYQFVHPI
As to conditions: protein: recombinant; tags: N-terminal GST; dsDNA, one strand shown. An outline of the steps: as §1

The target of another assay is T10, ETV7 (Homo sapiens, UniProt Q9Y603 1-341).
T10 sequence: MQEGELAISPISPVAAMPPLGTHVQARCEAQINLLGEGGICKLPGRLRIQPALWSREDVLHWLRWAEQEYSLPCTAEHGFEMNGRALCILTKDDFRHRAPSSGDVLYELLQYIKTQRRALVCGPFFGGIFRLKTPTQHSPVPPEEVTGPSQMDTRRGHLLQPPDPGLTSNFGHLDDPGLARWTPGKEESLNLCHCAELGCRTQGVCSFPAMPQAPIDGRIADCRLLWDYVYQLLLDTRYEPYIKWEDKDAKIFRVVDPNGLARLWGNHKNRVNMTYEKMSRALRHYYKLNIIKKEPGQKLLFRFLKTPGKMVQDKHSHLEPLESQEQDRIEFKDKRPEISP
As to conditions: protein: recombinant; tags: N-terminal GST; dsDNA, one strand shown. An outline of the steps: as §1

For a further assay, the target named is T11, ELF5 (Homo sapiens, UniProt Q9UKW6-2 1-255).
T11 sequence: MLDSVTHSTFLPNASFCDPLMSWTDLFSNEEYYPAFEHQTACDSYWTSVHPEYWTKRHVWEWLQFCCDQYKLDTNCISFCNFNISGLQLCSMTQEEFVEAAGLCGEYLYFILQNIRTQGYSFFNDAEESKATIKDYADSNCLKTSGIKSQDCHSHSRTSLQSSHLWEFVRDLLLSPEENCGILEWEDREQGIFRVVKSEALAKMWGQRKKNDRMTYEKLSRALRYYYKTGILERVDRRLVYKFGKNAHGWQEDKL
The note with it: protein: recombinant; tags: N-terminal GST; dsDNA, one strand shown. Summed up:
as §1

A further assay has as its target T12, ETV3 (Homo sapiens, UniProt P41162-2 1-143).
T12 sequence: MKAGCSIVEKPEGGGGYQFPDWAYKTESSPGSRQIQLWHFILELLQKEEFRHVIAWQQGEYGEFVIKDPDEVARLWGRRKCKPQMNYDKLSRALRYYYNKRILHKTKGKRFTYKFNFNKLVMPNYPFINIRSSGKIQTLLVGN
The note with it: protein: recombinant; tags: N-terminal GST; dsDNA, one strand shown. An outline of the steps: as §1

The target of a further assay is ETV6 (Homo sapiens, UniProt P41212 1-452). As to conditions: protein: recombinant; tags: N-terminal GST; dsDNA, one strand shown. An outline of the steps:
as §1

Data on one sequence can be found in article PMC7862700, “An all-to-all approach to the identification of sequence-specific readers for epigenetic DNA modifications on cytosine”.

Chain of ELF4 (Q99607 whole entry): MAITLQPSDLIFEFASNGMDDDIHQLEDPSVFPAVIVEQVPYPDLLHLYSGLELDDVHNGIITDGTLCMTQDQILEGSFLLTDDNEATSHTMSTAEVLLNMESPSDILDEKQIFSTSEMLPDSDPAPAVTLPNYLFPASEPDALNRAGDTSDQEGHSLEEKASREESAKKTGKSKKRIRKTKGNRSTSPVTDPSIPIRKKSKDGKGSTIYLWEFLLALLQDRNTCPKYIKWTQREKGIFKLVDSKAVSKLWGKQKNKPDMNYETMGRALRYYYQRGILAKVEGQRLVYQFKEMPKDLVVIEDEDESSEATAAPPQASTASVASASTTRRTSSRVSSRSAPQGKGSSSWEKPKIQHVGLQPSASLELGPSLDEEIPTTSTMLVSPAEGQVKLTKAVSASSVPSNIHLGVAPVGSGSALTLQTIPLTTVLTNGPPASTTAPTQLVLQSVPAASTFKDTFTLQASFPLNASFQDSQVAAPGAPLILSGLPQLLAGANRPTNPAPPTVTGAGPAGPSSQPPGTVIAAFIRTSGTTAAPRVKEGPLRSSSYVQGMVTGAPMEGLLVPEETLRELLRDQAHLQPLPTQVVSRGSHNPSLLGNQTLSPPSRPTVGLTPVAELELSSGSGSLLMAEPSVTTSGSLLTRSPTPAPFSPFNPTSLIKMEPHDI
Chain of ETV1 (P50549 whole entry): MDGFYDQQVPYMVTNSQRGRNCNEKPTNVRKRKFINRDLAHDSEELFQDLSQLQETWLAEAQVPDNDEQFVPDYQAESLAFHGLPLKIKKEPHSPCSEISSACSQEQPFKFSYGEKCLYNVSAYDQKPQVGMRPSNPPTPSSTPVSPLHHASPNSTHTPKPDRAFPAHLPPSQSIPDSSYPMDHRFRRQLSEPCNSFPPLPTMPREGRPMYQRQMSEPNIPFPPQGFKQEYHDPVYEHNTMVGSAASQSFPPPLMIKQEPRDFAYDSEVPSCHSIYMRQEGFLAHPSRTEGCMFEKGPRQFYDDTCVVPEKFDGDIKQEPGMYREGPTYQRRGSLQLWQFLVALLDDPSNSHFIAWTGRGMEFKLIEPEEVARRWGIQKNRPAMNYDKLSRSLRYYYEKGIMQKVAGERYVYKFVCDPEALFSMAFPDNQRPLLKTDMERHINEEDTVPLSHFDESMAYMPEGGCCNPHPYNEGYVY
Chain of ETV5 (P41161 whole entry): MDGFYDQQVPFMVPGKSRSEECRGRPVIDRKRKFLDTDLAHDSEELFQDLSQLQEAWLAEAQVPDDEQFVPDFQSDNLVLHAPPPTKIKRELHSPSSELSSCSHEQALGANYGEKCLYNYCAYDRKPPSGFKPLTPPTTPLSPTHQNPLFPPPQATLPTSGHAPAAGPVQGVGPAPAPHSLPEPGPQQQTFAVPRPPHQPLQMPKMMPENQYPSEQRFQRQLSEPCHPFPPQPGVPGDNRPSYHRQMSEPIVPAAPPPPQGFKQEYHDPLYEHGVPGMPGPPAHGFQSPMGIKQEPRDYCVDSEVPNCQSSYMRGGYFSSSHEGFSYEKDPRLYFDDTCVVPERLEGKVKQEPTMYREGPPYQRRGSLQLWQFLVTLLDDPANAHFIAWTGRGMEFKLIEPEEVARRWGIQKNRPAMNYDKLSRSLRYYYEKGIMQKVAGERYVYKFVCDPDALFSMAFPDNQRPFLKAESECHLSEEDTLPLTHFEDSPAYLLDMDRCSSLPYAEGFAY
Chain of HSF1 (Q00613 whole entry): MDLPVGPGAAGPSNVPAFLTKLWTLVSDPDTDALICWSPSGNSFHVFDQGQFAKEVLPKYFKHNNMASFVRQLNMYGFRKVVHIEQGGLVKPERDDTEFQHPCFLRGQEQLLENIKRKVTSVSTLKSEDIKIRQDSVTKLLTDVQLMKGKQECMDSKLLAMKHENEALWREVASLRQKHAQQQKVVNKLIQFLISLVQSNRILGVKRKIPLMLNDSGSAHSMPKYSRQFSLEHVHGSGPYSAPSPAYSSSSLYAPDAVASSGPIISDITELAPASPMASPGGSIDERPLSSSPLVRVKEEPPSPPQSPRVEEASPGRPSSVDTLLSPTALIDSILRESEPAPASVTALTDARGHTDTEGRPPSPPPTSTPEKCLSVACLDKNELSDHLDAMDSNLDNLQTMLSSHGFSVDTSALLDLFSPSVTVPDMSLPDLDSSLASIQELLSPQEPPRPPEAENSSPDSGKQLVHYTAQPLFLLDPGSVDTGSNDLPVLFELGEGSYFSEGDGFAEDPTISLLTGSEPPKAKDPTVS
Chain of CRX (O43186 whole entry): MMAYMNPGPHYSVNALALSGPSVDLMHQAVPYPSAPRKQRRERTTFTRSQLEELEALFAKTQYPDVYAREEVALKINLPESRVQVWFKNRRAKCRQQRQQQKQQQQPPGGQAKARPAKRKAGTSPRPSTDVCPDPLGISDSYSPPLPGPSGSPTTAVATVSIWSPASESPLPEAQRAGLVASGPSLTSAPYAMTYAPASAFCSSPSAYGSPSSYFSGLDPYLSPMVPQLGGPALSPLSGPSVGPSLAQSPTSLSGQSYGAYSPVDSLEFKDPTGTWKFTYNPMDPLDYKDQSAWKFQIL
Chain of ETV6 (P41212 whole entry): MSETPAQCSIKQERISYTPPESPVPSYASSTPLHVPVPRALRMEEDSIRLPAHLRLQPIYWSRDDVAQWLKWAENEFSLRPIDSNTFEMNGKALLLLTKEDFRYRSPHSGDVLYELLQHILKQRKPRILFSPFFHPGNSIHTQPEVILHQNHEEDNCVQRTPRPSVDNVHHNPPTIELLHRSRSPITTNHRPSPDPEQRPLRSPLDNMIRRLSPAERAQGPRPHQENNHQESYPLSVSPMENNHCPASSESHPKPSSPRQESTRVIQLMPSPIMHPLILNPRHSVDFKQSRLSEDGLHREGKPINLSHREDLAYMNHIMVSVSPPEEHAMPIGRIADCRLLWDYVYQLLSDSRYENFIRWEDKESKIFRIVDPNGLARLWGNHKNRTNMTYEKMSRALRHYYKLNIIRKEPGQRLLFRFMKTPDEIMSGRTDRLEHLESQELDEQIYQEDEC

Turning to TTCCTT, the binding signal with FEV was 1.76 fold enrichment (6-mer frequency, TF over GST control); in the assay with ETV5 it was 2 fold enrichment (6-mer frequency, TF over GST control); in the assay with HSF1 it was 1.61 fold enrichment (6-mer frequency, TF over GST control); with SPIC, 1.99 fold enrichment (6-mer frequency, TF over GST control); in the assay with ELF4, 1.79 fold enrichment (6-mer frequency, TF over GST control); in the assay with ELK4 it was 1.75 fold enrichment (6-mer frequency, TF over GST control). Moreover, the binding signal with ETV2 was 1.79 fold enrichment (6-mer frequency, TF over GST control); in the assay with ELF3 it was 1.76 fold enrichment (6-mer frequency, TF over GST control); with CRX it was 1.33 fold enrichment (6-mer frequency, TF over GST control); in the assay with ETV1, 2.04 fold enrichment (6-mer frequency, TF over GST control); with ERF it was 1.77 fold enrichment (6-mer frequency, TF over GST control); with ETV3L it was 1.91 fold enrichment (6-mer frequency, TF over GST control). For the same sequence, the binding signal in the assay with ETS2 was 1.94 fold enrichment (6-mer frequency, TF over GST control); with SPDEF it was 1.77 fold enrichment (6-mer frequency, TF over GST control); with ETV7, 1.92 fold enrichment (6-mer frequency, TF over GST control); in the assay with ELF5, 3.67 fold enrichment (6-mer frequency, TF over GST control); with ETV3 it was 2.13 fold enrichment (6-mer frequency, TF over GST control); with ETV6, 2.1 fold enrichment (6-mer frequency, TF over GST control).
